# SRC1 inh = human NCOA1 inhibition. 360,000 compounds, 0.12% hits. Q15788. HEK293 GAL4-SRC1 luciferase reporter, luminescence. inhibition, % at 3.6 µM;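 active = inhibition above the campaign mean plus 3 SD, with each screening campaign given its own cutoff, cut at about 60% in these data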;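 also: 0% = DMSO treated cells and 100% = gossypol at 36 µM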
# SRC3 inh = human NCOA3 inhibition; AID 588352; 360,000 compounds, 0.17% hits; HEK293 GAL4-SRC3 luciferase reporter, luminescence; Q9Y6Q9; inhibition, % at 3.6 µM;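 active = inhibition above a per-campaign cutoff, the mean of all compounds plus 3 SD, cut at about 60% in these data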;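 also: 0% = DMSO-treated cells and 100% = gossypol-treated cells at 36 µM; higher means less SRC3-driven luciferase light from the GAL4 reporter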
# NR5A2 inv ag = inverse agonists of human LRH-1 (NR5A2); HEK293T StAR-luciferase reporter, LRH-1 transfected, 24 h; inhibition, % at 3.6 µM; 360,000 compounds, 0.13% hits;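 active = inhibition above the mean inhibition of all tested compounds plus 3 SD, cut at about 73% in these data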;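 also: 0% = DMSO wells and 100% = reporter-only cells lacking LRH-1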
# Target sequence (O00482 whole entry, looked up): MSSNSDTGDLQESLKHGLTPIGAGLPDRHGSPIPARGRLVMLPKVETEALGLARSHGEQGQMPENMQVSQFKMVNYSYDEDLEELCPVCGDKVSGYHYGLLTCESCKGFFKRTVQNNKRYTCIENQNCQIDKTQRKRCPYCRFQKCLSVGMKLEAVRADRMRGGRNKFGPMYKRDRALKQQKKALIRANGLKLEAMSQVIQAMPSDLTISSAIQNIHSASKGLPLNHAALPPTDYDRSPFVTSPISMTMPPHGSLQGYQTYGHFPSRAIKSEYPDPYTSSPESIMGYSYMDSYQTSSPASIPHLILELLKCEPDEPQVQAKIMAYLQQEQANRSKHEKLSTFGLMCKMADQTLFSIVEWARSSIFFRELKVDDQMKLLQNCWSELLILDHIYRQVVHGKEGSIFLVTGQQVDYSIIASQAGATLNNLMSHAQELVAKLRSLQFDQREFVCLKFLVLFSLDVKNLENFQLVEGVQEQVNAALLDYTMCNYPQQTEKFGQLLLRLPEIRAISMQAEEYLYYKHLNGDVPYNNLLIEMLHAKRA
# NR2F2 inh = NR2F2 (human) inhibition, primary screen. inhibition, % at 8.6 µM. 370,000 compounds, 0.7% hits. HEK293T NGFI-A luciferase reporter, luminescence. AID 686940;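 active = inhibition above a per-plate cutoff, mean inhibition of test wells between control levels plus 3 SD, cut at about 38% in these data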;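 also: cells cotransfected with COUP-TFII expression vector driving the NGFI-A reporter; 0% = median of COUP-TF2 test wells and 100% = reporter-only cells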
# SRC2 inh = inhibits human steroid receptor coactivator 2; HEK293 GAL4-SRC2 luciferase reporter, luminescence; Q15596; AID 651957; inhibition, % at 9 µM; 370,000 compounds, 0.17% hits;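 active = inhibition above the mean inhibition of all tested compounds plus 3 SD, set per campaign, cut at about 52% in these data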;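 also: 0% = DMSO treated cells and 100% = cells given Gossypol at 36 µM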
# Gal4-VP16 ctr = counter-screen for COUP-TFII antagonists: inhibitors of VP16; shares compounds with NR2F2 inh; HEK293 Gal4-VP16 luciferase reporter, luminescence; inhibition, % at 8.5 µM; 2,500 compounds, 25% hits; AID 687007; in the data active = inhibition above about 13%
# COUP-TFII conf = COUP-TFII (NR2F2) inhibition, confirmation assay; HEK293 NGFI-A luciferase reporter, luminescence; inhibition, % at 8.5 µM; AID 687008; shares compounds with NR2F2 inh; 2,500 compounds, 45% hits;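 active = mean inhibition over three repeats above a set limit taken from the earlier primary screen, cut at about 38% in these data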;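 also: 100% = cells given the luciferase reporter alone without the COUP-TF2 vector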
# The depositor's hits bear a star; nt = no result shown. Most compounds without a hit are left out; they make up all but 0.81% or so of the library.
SMILES,SRC1 inh,SRC3 inh,NR5A2 inv ag,NR2F2 inh,SRC2 inh,Gal4-VP16 ctr,COUP-TFII conf
CC(C)c1ccc2oc(=O)cc(CN3CCN(c4ccc(F)cc4)CC3)c2c1,8.3,12.1,4.1,-3.3,-14.5,nt,nt
CCOC(=O)Nc1cccc(OCC(=O)Nc2ccccc2OCC)c1,-5.8,2.1,2.8,8.8,8.2,nt,nt
COc1cccc(C(=O)NCC2(c3ccccc3)CCCC2)c1OC,16.5,14.0,5.1,44.9*,-1.4,-8.2,16.8
C=CCc1c(OC(C)=O)c2ccccc2n(C)c1=O,13.9,30.6,0.5,39.8*,17.9,-9.0,30.9
O=C(CSC1=NCCS1)Nc1ccnc2ccccc12,25.7,46.5,16.9,40.6*,30.8,6.3,50.7*
CN(Cc1ccc(OCC(O)CN2CCCCC2)cc1)Cc1ccnc2ccccc12 (centres undefined),15.5,12.1,24.8,59.4*,19.9,8.2,44.4*
CCCCCC(=O)N(O)C1CC(=O)N(c2ccccc2)C1=O (centres undefined),3.1,13.5,-25.4,41.1*,4.4,-3.8,36.1
CCCc1cc(=O)n2nc(N3CCC(C(=O)N4CCN(c5ccc(OC)cc5)CC4)CC3)sc2n1,-3.2,4.3,53.7,56.1*,14.6,11.5,64.4*
CC(C)(C)C(=O)Nc1ccc(N=Nc2ccccc2)cc1,52.4,50.8,38.5,66.3*,46.2,-8.7,60.3*
COc1ccc(CC(=O)Nc2cccc(S(=O)(=O)N3CCCC3)c2)cc1OC,14.9,32.1,27.6,62.5*,31.9,6.2,45.5*
CC[n+]1ccccc1/C=C/c1ccc(N(C)C)cc1,39.1,41.0,40.3,66.0*,18.9,0.6,50.1*
C=CCC[C@@H](Cc1ccc(F)cc1)C(=O)OCCNC(=O)[C@@H](CC=C)CC(=O)N(CCO)Cc1ccccc1,-9.7,-9.1,3.9,0.5,1.7,nt,nt
Cc1cc(C)c2c(N)c(C(=O)Nc3ncc(C)s3)sc2n1,45.9,49.4,52.0,74.0*,77.0*,35.3*,67.4*
Cc1cc(C(=O)CSc2nnc3ccccn23)c(C)n1-c1ccccc1,58.6,66.0*,58.3,40.4*,45.7,5.4,57.3*
COc1cccc(NC(=S)N2CCN(C)CC2)c1,0.0,1.7,7.3,1.7,7.5,nt,nt
Cc1ccc(C)c(N2CCN(C(=O)C3CCN(S(=O)(=O)c4c(C)noc4C)CC3)CC2)c1,18.4,1.7,26.6,53.4*,21.9,-4.1,32.8
COC(=O)c1sc2nc(C)cc(C)c2c1N,-3.9,-12.6,-21.6,-6.5,-37.4,nt,nt
O=c1c2cc3cccnc3nc2ncn1CCc1c[nH]c2ccccc12,nt,nt,nt,43.8*,16.2,-3.7,2.9
CCc1nnc(N/N=C/c2c(C)[nH]c3ccccc23)n1N,8.9,6.0,26.6,52.5*,4.1,-0.6,-0.7
O=C(CCN1C(=O)/C(=C/c2ccccc2Cl)SC1=S)Nc1ccccc1C(=O)O,-21.7,4.0,4.0,-7.3,8.4,nt,nt
CCOC(=O)c1ccc2[nH]c(C)c(C)c2c1,-61.1,-14.7,-79.0,-20.4,-83.1,nt,nt
CN1/C(=C\C=C2/SC(=S)NC2=O)C(C)(C)c2ccccc21,23.0,20.5,26.9,41.8*,34.4,13.7*,23.7
CCN1CCN(S(=O)(=O)c2cc(OCC(=O)NC3CCCCC3)c(C)cc2Cl)CC1,32.6,30.2,27.0,45.7*,6.2,9.1,36.6
CCCCOc1ccccc1C(=O)NCCCCCC(=O)O,-11.2,12.4,-10.5,-4.1,-0.4,nt,nt
COc1ccc(C2=NS(=O)(=O)N(C)C(C(=O)NCc3ccccc3)=C2)cc1OC,7.8,-0.7,28.8,2.6,-2.4,nt,nt
COc1ccc2c(c1)C(CC(C)=O)N(c1ccc(-c3cnc(OC)nc3)cc1)C(c1ccsc1)=C2 (centres undefined),nt,nt,-12.9,-4.8,-3.6,nt,nt

# Compound activity deposited in PubChem by The Scripps Research Institute Molecular Screening Center.
